From publication PMC7862700, “An all-to-all approach to the identification of sequence-specific readers for epigenetic DNA modifications on cytosine” come the findings set out here.

Assay in all cases: DAPPL (digital affinity profiling via proximity ligation, sequencing); 10 mM Tris-HCl pH 7.5, 50 mM NaCl, 1 mM DTT, 4% glycerol, room temperature, 30 min; GST-TFs on glutathione beads, 16-mer random dsDNA library, 0.1% formaldehyde crosslink after washing; high values mean tight binding
One assay concerns the target T1, FLI1 (Homo sapiens, UniProt Q01543 1-452).
T1 sequence: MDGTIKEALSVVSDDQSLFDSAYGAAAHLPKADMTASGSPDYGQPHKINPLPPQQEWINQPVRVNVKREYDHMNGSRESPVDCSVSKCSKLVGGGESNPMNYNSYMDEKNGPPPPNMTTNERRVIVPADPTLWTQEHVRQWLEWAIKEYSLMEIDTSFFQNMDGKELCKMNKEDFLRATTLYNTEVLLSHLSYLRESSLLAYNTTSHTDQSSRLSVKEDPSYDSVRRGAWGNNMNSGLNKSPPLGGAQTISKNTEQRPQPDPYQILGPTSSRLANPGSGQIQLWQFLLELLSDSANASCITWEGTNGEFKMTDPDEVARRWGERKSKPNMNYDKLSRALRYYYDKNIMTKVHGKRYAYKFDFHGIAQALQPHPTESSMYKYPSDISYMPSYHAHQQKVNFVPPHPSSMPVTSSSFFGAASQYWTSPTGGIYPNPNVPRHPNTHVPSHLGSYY
To be noted: protein: recombinant; tags: N-terminal GST; dsDNA, one strand shown. In a few lines: (§1)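 Binding signal is defined as a hexamer's read frequency for one factor over its frequency for the tag-only sample. To obtain reads, GST-fused human transcription factors were expressed in yeast, captured on glutathione beads, barcoded with DNA and pooled with that sample. Pools met 200 nmole of a 16-mer random double-stranded DNA library in Tris/NaCl/DTT/glycerol buffer for 30 min at room temperature before washing, 0.1% formaldehyde crosslinking, proximity ligation (BsaI/T4 ligase, 1 h, 37 °C), PCR and Illumina NextSeq500 sequencing.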

In the next assay the target is T2, ELK1 (Homo sapiens, UniProt P19419 1-428).
T2 sequence: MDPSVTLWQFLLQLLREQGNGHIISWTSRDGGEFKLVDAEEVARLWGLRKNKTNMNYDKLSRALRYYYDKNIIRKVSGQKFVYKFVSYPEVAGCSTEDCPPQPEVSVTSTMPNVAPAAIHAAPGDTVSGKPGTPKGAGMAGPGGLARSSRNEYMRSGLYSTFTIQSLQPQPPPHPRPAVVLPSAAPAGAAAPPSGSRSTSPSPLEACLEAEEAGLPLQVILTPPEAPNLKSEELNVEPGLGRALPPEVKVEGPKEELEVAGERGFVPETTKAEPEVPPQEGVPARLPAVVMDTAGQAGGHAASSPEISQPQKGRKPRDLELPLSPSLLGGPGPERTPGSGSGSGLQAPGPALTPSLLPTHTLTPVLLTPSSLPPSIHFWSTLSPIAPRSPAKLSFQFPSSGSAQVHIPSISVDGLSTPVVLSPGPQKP
The following applies: protein: recombinant; tags: N-terminal GST; dsDNA, one strand shown. The procedure, abridged: as §1

For another assay, the target named is T3, GABPA (Homo sapiens, UniProt Q06546 1-454).
T3 sequence: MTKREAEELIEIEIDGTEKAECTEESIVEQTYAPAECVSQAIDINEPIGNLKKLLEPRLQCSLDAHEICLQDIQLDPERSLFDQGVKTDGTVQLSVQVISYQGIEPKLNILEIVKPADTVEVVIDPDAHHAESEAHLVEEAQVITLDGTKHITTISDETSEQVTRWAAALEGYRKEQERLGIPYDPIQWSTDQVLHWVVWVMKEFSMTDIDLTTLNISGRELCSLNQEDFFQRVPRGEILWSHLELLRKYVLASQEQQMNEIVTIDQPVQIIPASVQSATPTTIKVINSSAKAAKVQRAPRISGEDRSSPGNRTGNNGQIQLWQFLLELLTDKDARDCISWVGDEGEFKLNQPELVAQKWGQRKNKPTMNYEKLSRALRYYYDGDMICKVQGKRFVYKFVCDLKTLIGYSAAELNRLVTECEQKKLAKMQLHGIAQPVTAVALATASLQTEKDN
To be noted: protein: recombinant; tags: N-terminal GST; dsDNA, one strand shown. The procedure, abridged: as §1

In the next assay the target is T4, ERG (Homo sapiens, UniProt P11308 1-479).
T4 sequence: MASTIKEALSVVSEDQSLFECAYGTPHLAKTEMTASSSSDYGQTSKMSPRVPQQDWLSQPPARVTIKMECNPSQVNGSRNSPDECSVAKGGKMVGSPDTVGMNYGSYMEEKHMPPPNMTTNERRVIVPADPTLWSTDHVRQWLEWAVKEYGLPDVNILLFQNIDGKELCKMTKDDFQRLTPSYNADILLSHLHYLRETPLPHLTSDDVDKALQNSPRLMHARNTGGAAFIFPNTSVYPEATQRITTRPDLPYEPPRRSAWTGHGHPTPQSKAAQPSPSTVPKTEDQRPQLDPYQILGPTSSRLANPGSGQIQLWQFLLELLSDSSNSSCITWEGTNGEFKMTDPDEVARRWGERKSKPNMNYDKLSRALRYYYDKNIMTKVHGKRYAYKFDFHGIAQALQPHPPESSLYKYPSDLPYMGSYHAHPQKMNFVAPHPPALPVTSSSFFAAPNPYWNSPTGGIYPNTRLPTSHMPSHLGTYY
To be noted: protein: recombinant; tags: N-terminal GST; dsDNA, one strand shown. In a few lines: as §1

The next assay deals with ELF1 (Homo sapiens, UniProt P32519 1-619). To be noted: protein: recombinant; tags: N-terminal GST; dsDNA, one strand shown. The procedure, abridged: as §1
In a further assay the target is T5, EHF (Homo sapiens, UniProt Q9NZC4 1-300).
T5 sequence: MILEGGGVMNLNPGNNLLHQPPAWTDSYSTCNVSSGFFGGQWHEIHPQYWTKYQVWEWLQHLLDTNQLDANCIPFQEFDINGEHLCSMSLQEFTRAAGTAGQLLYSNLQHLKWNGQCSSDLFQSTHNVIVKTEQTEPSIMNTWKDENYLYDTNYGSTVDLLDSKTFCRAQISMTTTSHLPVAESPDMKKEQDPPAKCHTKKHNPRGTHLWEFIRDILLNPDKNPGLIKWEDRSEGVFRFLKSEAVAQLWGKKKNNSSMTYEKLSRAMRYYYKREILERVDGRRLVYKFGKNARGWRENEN
The following applies: protein: recombinant; tags: N-terminal GST; dsDNA, one strand shown. In a few lines: as §1

The target in a further assay is SPI1 (Homo sapiens, UniProt P17947 1-270). To be noted: protein: recombinant; tags: N-terminal GST; dsDNA, one strand shown. In a few lines: as §1
The next assay concerns the target SPIB (Homo sapiens, UniProt Q01892 1-262). To be noted: protein: recombinant; tags: N-terminal GST; dsDNA, one strand shown. The procedure, abridged: as §1
In a further assay the target is T6, ELK3 (Homo sapiens, UniProt P41970 1-407).
T6 sequence: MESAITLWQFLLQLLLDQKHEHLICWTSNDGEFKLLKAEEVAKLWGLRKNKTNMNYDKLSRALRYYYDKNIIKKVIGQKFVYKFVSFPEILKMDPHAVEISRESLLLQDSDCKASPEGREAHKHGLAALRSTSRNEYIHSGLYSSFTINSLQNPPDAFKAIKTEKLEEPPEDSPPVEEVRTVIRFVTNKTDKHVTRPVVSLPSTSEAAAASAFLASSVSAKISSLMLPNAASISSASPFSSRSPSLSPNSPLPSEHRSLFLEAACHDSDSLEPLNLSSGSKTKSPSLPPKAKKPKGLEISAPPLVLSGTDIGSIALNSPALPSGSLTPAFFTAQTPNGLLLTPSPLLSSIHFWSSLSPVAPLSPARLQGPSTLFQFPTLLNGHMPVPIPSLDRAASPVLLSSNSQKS
The following applies: protein: recombinant; tags: N-terminal GST; dsDNA, one strand shown. In a few lines: as §1

The target of the next assay is T7, FEV (Homo sapiens, UniProt Q99581 1-238).
T7 sequence: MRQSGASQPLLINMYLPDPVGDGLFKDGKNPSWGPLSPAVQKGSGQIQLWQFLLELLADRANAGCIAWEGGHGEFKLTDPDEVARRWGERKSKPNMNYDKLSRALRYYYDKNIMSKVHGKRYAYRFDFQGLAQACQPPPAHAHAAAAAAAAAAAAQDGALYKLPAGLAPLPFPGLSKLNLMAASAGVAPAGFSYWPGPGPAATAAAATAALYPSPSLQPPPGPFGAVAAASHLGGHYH
The following applies: protein: recombinant; tags: N-terminal GST; dsDNA, one strand shown. In a few lines:
as §1

The target in another assay is ETV5 (Homo sapiens, UniProt P41161 1-510). To be noted: protein: recombinant; tags: N-terminal GST; dsDNA, one strand shown. In a few lines: as §1
The target in another assay is HSF1 (Homo sapiens, UniProt Q00613 1-529). The following applies: protein: recombinant; tags: N-terminal GST; chain copies: 3; dsDNA, one strand shown. The procedure, abridged: as §1
In another assay the target is ELF4 (Homo sapiens, UniProt Q99607 1-663). To be noted: protein: recombinant; tags: N-terminal GST; dsDNA, one strand shown. In a few lines:
as §1

Another assay deals with T8, ELK4 (Homo sapiens, UniProt P28324-2 1-405).
T8 sequence: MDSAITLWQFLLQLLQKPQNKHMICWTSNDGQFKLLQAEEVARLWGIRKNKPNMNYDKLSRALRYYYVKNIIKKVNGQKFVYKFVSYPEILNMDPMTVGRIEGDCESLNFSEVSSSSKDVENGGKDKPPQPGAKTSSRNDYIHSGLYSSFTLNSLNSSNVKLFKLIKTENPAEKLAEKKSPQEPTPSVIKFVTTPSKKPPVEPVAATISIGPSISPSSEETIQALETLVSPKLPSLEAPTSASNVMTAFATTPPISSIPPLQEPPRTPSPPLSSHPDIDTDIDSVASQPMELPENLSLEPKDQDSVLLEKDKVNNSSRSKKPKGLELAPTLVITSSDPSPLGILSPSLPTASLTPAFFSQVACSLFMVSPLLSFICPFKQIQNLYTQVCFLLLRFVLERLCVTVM
The following applies: protein: recombinant; tags: N-terminal GST; dsDNA, one strand shown. In a few lines:
as §1

A further assay deals with T9, ETV2 (Homo sapiens, UniProt O00321 1-342).
T9 sequence: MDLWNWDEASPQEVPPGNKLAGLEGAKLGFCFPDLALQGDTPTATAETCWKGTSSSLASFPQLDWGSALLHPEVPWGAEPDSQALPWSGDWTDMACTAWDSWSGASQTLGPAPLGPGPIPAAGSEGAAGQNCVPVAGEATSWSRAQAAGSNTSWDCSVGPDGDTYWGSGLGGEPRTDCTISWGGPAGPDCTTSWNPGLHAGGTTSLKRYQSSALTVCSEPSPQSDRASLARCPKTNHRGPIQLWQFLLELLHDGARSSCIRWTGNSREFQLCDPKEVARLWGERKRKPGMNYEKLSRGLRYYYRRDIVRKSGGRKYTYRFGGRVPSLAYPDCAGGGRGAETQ
To be noted: protein: recombinant; tags: N-terminal GST; dsDNA, one strand shown. The procedure, abridged:
as §1

In the next assay the target is T10, ELF3 (Homo sapiens, UniProt P78545 1-371).
T10 sequence: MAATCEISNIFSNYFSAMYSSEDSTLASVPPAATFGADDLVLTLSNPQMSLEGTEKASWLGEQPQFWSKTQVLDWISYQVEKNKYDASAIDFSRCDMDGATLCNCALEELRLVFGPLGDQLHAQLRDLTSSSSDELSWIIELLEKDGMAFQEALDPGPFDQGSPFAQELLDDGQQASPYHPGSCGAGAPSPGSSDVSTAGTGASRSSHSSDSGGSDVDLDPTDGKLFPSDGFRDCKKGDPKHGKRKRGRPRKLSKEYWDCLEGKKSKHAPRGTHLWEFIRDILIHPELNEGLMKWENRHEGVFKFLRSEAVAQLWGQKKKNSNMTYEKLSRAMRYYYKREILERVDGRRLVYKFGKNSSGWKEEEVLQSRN
To be noted: protein: recombinant; tags: N-terminal GST; dsDNA, one strand shown. The procedure, abridged:
as §1

A further assay deals with CRX (Homo sapiens, UniProt O43186 1-299). The following applies: protein: recombinant; tags: N-terminal GST; dsDNA, one strand shown. The procedure, abridged:
as §1

Another assay addresses ETV1 (Homo sapiens, UniProt P50549 1-477). To be noted: protein: recombinant; tags: N-terminal GST; dsDNA, one strand shown. In a few lines: as §1

Chain of ETV5 (P41161 whole entry): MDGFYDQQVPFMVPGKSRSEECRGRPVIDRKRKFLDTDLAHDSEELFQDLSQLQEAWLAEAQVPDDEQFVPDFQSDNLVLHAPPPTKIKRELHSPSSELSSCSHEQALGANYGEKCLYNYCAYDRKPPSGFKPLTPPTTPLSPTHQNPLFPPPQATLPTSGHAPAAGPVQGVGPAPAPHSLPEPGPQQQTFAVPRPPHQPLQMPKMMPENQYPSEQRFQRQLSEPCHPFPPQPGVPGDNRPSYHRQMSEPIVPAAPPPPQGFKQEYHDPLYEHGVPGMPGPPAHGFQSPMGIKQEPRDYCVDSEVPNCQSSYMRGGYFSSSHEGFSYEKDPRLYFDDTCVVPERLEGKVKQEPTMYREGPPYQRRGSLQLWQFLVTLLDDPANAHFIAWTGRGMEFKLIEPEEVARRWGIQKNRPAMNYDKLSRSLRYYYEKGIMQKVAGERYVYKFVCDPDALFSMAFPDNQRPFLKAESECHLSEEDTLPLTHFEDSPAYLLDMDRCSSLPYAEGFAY
Chain of ELF4 (Q99607 whole entry): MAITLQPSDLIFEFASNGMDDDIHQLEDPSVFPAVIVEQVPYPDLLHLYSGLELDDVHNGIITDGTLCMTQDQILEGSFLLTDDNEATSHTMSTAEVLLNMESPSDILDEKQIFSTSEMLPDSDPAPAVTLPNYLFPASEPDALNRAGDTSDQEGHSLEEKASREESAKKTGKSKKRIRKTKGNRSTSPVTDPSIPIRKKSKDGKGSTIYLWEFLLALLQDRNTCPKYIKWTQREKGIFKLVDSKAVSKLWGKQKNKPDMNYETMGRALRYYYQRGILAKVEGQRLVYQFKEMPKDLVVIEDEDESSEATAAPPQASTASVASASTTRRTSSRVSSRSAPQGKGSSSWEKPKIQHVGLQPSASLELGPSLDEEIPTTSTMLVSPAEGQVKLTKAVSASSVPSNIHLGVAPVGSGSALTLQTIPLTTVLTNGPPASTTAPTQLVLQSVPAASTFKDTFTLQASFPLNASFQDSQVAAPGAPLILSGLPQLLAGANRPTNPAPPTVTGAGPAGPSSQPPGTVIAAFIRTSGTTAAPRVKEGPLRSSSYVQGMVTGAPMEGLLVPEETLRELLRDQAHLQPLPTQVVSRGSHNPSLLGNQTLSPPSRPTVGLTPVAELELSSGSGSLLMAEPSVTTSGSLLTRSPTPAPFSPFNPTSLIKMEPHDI
Chain of SPIB (Q01892 whole entry): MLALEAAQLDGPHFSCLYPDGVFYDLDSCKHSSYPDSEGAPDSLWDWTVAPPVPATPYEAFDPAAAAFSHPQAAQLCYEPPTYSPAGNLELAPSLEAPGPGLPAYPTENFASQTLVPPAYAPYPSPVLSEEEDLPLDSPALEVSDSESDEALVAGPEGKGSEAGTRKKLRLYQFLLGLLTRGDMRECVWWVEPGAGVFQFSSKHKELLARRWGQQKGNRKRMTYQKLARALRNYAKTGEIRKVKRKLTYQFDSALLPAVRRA
Chain of ELF1 (P32519 whole entry): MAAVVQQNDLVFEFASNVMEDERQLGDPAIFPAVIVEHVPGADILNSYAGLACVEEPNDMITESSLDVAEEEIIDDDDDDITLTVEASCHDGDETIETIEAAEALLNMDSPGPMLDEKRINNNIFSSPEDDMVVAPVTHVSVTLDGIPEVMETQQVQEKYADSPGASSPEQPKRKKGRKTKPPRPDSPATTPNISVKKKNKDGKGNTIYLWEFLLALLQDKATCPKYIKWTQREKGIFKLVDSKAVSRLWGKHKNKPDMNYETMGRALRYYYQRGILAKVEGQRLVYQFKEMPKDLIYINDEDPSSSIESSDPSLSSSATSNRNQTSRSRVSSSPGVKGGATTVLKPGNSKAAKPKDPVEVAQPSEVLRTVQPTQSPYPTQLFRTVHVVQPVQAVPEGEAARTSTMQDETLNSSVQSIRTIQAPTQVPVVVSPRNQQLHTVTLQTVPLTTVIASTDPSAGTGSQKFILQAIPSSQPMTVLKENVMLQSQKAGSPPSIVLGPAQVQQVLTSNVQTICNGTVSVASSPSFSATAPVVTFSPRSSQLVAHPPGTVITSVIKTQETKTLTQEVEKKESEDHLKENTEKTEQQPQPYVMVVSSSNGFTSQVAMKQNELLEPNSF
Chain of ETV1 (P50549 whole entry): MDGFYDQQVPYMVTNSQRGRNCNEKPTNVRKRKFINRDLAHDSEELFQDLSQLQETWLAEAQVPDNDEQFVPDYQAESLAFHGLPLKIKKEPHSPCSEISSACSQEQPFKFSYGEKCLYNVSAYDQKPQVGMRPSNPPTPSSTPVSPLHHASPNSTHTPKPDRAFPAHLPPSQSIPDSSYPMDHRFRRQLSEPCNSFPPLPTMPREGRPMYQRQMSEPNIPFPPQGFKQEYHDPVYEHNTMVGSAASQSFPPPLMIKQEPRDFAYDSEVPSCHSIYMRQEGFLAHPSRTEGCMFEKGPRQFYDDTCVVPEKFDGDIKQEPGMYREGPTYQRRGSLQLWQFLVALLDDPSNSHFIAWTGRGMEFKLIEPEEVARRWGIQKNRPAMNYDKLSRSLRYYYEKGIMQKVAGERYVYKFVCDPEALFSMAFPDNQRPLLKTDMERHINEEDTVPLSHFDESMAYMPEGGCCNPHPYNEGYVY
Chain of CRX (O43186 whole entry): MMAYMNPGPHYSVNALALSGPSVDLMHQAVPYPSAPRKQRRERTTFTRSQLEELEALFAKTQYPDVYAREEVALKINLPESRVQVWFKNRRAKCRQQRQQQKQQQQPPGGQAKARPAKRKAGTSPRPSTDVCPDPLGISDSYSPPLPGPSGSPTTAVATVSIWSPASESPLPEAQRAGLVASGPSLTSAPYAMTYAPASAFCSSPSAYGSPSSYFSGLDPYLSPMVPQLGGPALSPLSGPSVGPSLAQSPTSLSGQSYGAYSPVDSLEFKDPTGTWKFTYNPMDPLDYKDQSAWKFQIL
Chain of HSF1 (Q00613 whole entry): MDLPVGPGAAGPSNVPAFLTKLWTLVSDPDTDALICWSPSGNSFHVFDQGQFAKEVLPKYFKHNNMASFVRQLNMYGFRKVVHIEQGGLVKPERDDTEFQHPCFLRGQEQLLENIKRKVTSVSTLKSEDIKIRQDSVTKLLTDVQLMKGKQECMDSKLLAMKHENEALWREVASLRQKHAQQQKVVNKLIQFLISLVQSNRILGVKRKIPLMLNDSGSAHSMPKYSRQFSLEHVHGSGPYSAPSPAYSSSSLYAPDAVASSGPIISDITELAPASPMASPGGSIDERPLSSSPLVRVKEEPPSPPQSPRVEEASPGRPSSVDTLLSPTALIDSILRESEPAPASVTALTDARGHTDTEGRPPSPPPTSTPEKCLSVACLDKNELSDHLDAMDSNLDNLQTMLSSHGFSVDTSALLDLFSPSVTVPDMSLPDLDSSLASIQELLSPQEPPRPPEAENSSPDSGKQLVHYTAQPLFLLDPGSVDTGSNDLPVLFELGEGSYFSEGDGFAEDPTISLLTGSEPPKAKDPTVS

In the case of CCATTG, the binding signal in the assay with FLI1 was 1.33 fold enrichment (6-mer frequency, TF over GST control); with ELK1 it was 1.16 fold enrichment (6-mer frequency, TF over GST control); with GABPA, 1.32 fold enrichment (6-mer frequency, TF over GST control); with ERG it was 1.19 fold enrichment (6-mer frequency, TF over GST control); with ELF1, 1.15 fold enrichment (6-mer frequency, TF over GST control); in the assay with EHF, 1.19 fold enrichment (6-mer frequency, TF over GST control). Further, the binding signal with SPI1 is 1.25 fold enrichment (6-mer frequency, TF over GST control); with SPIB, 1.05 fold enrichment (6-mer frequency, TF over GST control); with ELK3, 1.16 fold enrichment (6-mer frequency, TF over GST control); in the assay with FEV, 1.15 fold enrichment (6-mer frequency, TF over GST control); with ETV5, 1.16 fold enrichment (6-mer frequency, TF over GST control); with HSF1, 1.07 fold enrichment (6-mer frequency, TF over GST control). Besides, the binding signal with ELF4 was 1.17 fold enrichment (6-mer frequency, TF over GST control); in the assay with ELK4 it was 1.11 fold enrichment (6-mer frequency, TF over GST control); with ETV2, 1.26 fold enrichment (6-mer frequency, TF over GST control); with ELF3 it was 1.07 fold enrichment (6-mer frequency, TF over GST control); with CRX, 1.02 fold enrichment (6-mer frequency, TF over GST control); with ETV1, 1.05 fold enrichment (6-mer frequency, TF over GST control).
